For 98 molecules, inhibition results are on record in PubChem BioAssay AID2540 (Sanford-Burnham Center for Chemical Genomics, 2010).

Hit rate of the full screen: of about 330,000 compounds, about 4,100 (1.2%) were called active. The full list was thinned out, with actives kept by preference. Unmarked numbers belong to inactive results. Cut-off read from the data, not from the text of the source: active = inhibition above about 50%; inactive = the rest.

For this assay, the target named is Sentrin-specific protease 8 (Homo sapiens) (UniProt Q96LD8). As to the kind of experiment: SENP8 protease inhibitors, primary screen, biochemical, luminescence (AID 2540). The note with it: purified SENP8, Z-RLRGG-aminoluciferin cleavage, at 10 µM, hits give high values.
Sequence of Sentrin-specific protease 8 (Homo sapiens) (Q96LD8 whole entry, looked up): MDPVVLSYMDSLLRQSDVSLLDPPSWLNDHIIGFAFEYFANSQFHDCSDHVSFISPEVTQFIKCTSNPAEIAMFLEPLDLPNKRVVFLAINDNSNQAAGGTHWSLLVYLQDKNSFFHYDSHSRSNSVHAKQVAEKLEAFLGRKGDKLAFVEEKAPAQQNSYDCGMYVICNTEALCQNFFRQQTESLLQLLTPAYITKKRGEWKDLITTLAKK
As a reminder, the inhibition is the change of the read-out against control, counted positive when it falls. For `CC(C)(C)OC(=O)C[C@@H]1C/C=C\C[C@H](CC(=O)N[C@@H](CO)Cc2ccccc2)C(=O)N[C@H](Cc2ccccc2)COC1=O`, the inhibition is -7.09%. Then `Cc1noc(C)c1/C=N/Nc1ccc2ccccc2n1`, with -8.03%; and `C(=N\Nc1ccc2ccccc2n1)/c1ccc2c(c1)OCO2`, with 93.1% (active). Then `Cc1ccc(S(=O)(=O)NC(=O)c2cccc(C)c2)cc1`, with -5.51%. Then `Cc1cccc(NC(=O)Cc2ccc(Br)cc2)n1`, with -12.8%; and `O=C(O)CN1C(=O)CC(Cc2ccccc2)C1=O` (stereo not drawn), with 4.48%; and `COc1ccc(NC(=O)C2CCCN(S(=O)(=O)c3cccc4cccnc34)C2)cc1` (stereo not drawn), with 6%. In the case of `COc1ccc(OC)c(NC(=O)Cn2c(=O)oc3ccccc32)c1`, the inhibition was -1.75%. On to `CC(C)C(=O)Nc1ccc(C(=O)NNC(=O)c2cccs2)cc1`, for which the inhibition is -0.29%. Then `N#Cc1ccc(OCC(=O)NC(=O)NC2CCS(=O)(=O)C2)cc1` (stereo not drawn), with 0.761%; and `Cc1cccc(C2=N/C(=C/c3cccs3)C(=O)O2)c1`, with -4.38%; and `CCOC(=O)C(C)n1cnc2c(nnn2-c2cccc(OC)c2)c1=O` (stereo not drawn), with -4.12%.

With `O=C(CSC(=S)N1CCOCC1)c1cc(Br)cc(Br)c1O`, the inhibition was -4.17%. Then `O=C(Nc1cccc2ccccc12)c1onc2c1CCCC2`, with 71.5% (active); and `O=c1oc2cc(O)ccc2cc1-c1ccc(F)cc1`, with 95.4% (active). With `N#CCc1c(C#N)c(N)nc(N2CCCC2)c1C#N` the figure was 0.98%. Then `COc1cccc(C(=O)NC(=O)Nc2nc(C)cc(C(F)(F)F)n2)c1`, with -10.3%; and `CC(=O)c1ccc(NC(=O)c2ccc3c(Cl)c4c(nc3c2)CCCC4)cc1`, with -0.476%. For `CC(C)Sc1ncnc2c1cnn2-c1ccccc1`, the inhibition is 38.9%. Then `Cc1ccc(-c2nc3ccccc3[nH]2)cc1N`, with 87.1% (active); and `CSc1cccc(NC(=O)CSc2ccccc2)c1`, with -14.5%.

With `Oc1ccc(N=Nc2nccs2)c(O)c1`, the inhibition is 72.7% (active). Take `CC(C)n1cnc2c(NCc3ccccc3)cc(N[C@@H](CO)Cc3ccccc3)cc21`: the inhibition was 72.8% (active). Then `CC1CC(C)CN(CCC(=O)Nc2ccc3c(c2)CCC3)C1` (stereo not drawn), with 7.63%; and `CCC(C(=O)Nc1ncccn1)(C(F)(F)F)C(F)(F)F`, with 2.16%. Then `CNc1nc(Nc2ccc(C)c(Cl)c2)nc(N)c1[N+](=O)[O-]`, with 96.8% (active); and `CC(C)N(C(=O)Cn1c(SCC(=O)N2CCN(c3ccccc3)CC2)nc2ccccc21)C(C)C`, with 3.06%. On to `FC(F)(F)c1ccnc(Oc2ccc(C3=NCCS3)cc2)c1`, for which the inhibition was 67.8% (active).

On to `O=C(CN1CCN(c2ccc(Cl)cc2)CC1)NCc1cccs1`, for which the inhibition was -8.2%. With `Cc1sc(NC(=S)NC(=O)c2cccs2)nc1-c1ccc(CC(C)C)cc1` the figure was 13.2%. Regarding `Cc1ccc(CNC(=O)[C@@H](NC(=O)Cc2ccccc2)C(C)C)cc1`, the inhibition is 2.25%.

Turning to `COCc1nnc(NC(=O)c2ccc3c(c2)OCO3)s1`, the inhibition is 0.871%. Take `O=C(Nc1ccc(Cl)cn1)c1cnn2cccnc12`: the inhibition is -0.161%. With `COc1cc(OC)cc(-c2c(C#Cc3ccsc3)c3cc(-c4ccc(OC)cc4F)ccc3n2C)c1` the figure was -6.93%; with `Cc1cccc(Nc2nc(-c3ccccc3)cs2)n1`, 81.3% (active); with `CC(Sc1nncn1C)C(=O)NCCC1=CCCCC1` (stereo not drawn), 5.55%. With `Cc1cc(O)cc(O)c1C(=O)Cc1cnn(-c2ccccc2)c1` the figure was -5.32%; with `CN1CC(c2ccccc2)C2(COc3ccccc3C2=O)C12C(=O)Nc1ccccc12` (stereo not drawn), 0.36%; with `COc1ccccc1OCc1nc2ccccc2s1`, 94.1% (active). With `COc1cc(/C=N/Nc2nc3ccccc3s2)ccc1O` the figure was 76% (active); with `CCOC(=O)C1=C(NC(=S)NC(=O)c2ccccc2)c2ccccc2CC1(C)C`, -5.5%; with `Cc1ccc(C(c2nnnn2CS(=O)(=O)c2ccc(C)cc2)N2CCC(C)CC2)cc1` (stereo not drawn), 4.98%. As for `N/C(=N\OC(=O)c1cc(-c2ccccc2)nc2ccccc12)c1ccncc1`, the inhibition was -5.5%. With `CC(=O)N1CCN(C(=O)C2(NC(=O)Nc3ccc(C)cc3)CCCCC2)CC1`, the inhibition is 5.59%. Consider `COc1ccc(-n2ncc3c(SCC(=O)NNC(C)=O)ncnc32)cc1`, for which the inhibition is 53.4% (active). With `Cc1ccc(-n2nc3ccc(NC(=O)/C=C/c4ccco4)cc3n2)cc1C` the figure was 15.4%; with `O=C(COC(=O)c1ccccn1)NNC(=O)c1ccc(Br)cc1`, 0.814%. Then `O=C(Nc1ccc2oc(-c3ccc4ccccc4c3)nc2c1)c1cccs1`, with 5.01%; and `COC(=O)c1ccc(/C=N/N2C(C)CCCC2C)cc1` (stereo not drawn), with -6.16%. For `COc1ccc(-n2nnnc2CNC(=O)c2ccc3ccccc3c2)cc1`, the inhibition is -10.6%. Then `Clc1ccc(Nc2ccc3ccccc3n2)cc1`, with 82.3% (active); and `CCOCC(=O)Nc1ncc(S(=O)(=O)c2ccc([N+](=O)[O-])cc2)s1`, with 1.6%; and `CC1CCC2(CC1)NC(=O)N(CC(=O)c1cccn1C)C2=O` (stereo not drawn), with -3.15%. With `COc1cccc(NC(=O)CSc2nnc(C3CCCCC3)n2N)c1` the figure was 6.19%; with `O=C(COC(=O)c1ccc(S(=O)(=O)Nc2ccccc2)cc1)NCC1CCCO1` (stereo not drawn), -2.95%. With `CC12CCC(=O)N1C(C(=O)Nc1ccc(F)c(F)c1F)CS2` (stereo not drawn) the figure was -5.83%.

Take `CC(=O)N1CC2(C)CN(C(C)=O)CC(C)(C1)C2=O`: the inhibition was 1.73%.

Consider `O=C(CCN1C(=O)c2ccccc2C1=O)NNC(=O)c1ccc(Cl)cc1Cl`, for which the inhibition is -11.3%. With `Cc1ccc(NC(=O)CN(C)C(=O)c2ccc(Cl)c(S(=O)(=O)NCc3ccco3)c2)cc1` the figure was -1.14%; with `O=C(Nc1nnc(C2COc3ccccc3O2)o1)c1ccc(F)cc1` (stereo not drawn), -17.2%; with `CCC(C)Cn1c(O)cc2nn(-c3nc4ccccc4s3)c(=O)c-2c1C` (stereo not drawn), 48%.

Consider `CC(NC(=O)Nc1ccccc1)C(c1cccs1)N1CCN(c2ccccc2)CC1` (stereo not drawn), for which the inhibition was -7.79%.

Turning to `CCOC(=O)c1cnc2[nH]c3ccccc3n2c1=O`, the inhibition was 78.1% (active). For the molecule `COc1ccc(C(=O)Nc2ccc(F)cc2F)cc1`, the inhibition is 65.2% (active). With `COc1ccc(C(=O)OCC(=O)Nc2ccc3[nH]c(=O)[nH]c3c2)c(OC)c1OC` the figure was 2.13%; with `O=C(NCCc1ccc(Cl)cc1Cl)c1cc([N+](=O)[O-])c[nH]c1=O`, 4.55%; with `Cc1ccsc1C(=O)OCC(=O)c1cc(C)n(CC2CCCO2)c1C` (stereo not drawn), 91.1% (active). As for `COc1cc(NC(=O)c2ccc3c(c2)OCO3)ccc1NC(=O)c1cccs1`, the inhibition was -17.4%. Then `N/C(=N\OC(=O)CCC1CCCCC1)c1ccccn1`, with 70.6% (active); and `O=C(O)c1ccc(N=NN2CCOCC2)cc1`, with 1.65%. With `CCCCNC(=O)C1CCCNC1=O` (stereo not drawn) the figure was -10.4%; with `Cc1ccccc1SCC(=O)OCC(=O)N1CC(=O)Nc2ccccc21`, 4.24%. Then `CC1(C)CC(=O)C(C2c3ccccc3S(=O)(=O)c3ccccc32)C(=O)C1`, with -0.512%. In the case of `Cc1cc(C(=O)CCl)c(C)n1CC1COc2ccccc2O1` (stereo not drawn), the inhibition is -8.88%. With `COc1ccc(CNC(=O)COc2ccccc2C(=O)c2cnn(-c3ccccc3)c2)cc1OC` the figure was 55.6% (active). Then `Cn1cnc(C(F)(F)F)c1-c1ccc([N+](=O)[O-])cc1`, with 2.27%; and `CC(CCc1ccc(O)cc1)NCc1ccc(Cl)cc1Cl` (stereo not drawn), with -5.92%. With `O=C(COC(=O)c1ccncc1)c1ccccc1` the figure was -23.2%; with `CC/C(Cc1ccccc1)=N/NC(=O)CCn1nnc2ccccc21`, 2.91%; with `COc1cc(SC)ccc1C(=O)Nc1cc(C)ccn1`, 39%. In the case of `COc1ccc(OC)c(S(=O)(=O)NCCC(C)C)c1`, the inhibition was 0.429%. With `O=C(Nc1ccc(-c2csc(Nc3cccc(C(F)(F)F)c3)n2)cc1)c1cccc(C(F)(F)F)c1` the figure was 2.09%; with `CN(C)CCCN(C(=O)c1ccc(S(=O)(=O)N2CCCCCC2)cc1)c1nc2cc3c(cc2s1)OCCO3`, 6.61%. With `COc1ccc(OC)c(-c2csc(-c3cccs3)n2)c1` the figure was -5.23%; with `Cc1cc(C)c(NC(=S)N2CCCC2C(=O)O)c(C)c1` (stereo not drawn), -2.97%; with `Clc1ccc(-c2csc(-c3ccncc3)n2)cc1`, -22.5%. Then `Clc1ccc(Nc2nc(-c3cccs3)cs2)nc1`, with 10.9%; and `CC1=NN(C(N)=S)C(=O)C1N=Nc1cc(Cl)ccc1Cl` (stereo not drawn), with 70.4% (active). As to `COc1ccc(C2C3=C(OC(C)=O)c4ccccc4C3=Nc3c2c(=O)n(C)c(=O)n3C)cc1` (stereo not drawn), the inhibition was 7.93%. With `COc1ccc(CCNC(=O)CCn2c(=O)c3ccccc3n(CC(=O)NCC3CCCO3)c2=O)cc1OC` (stereo not drawn) the figure was -9.64%. With `O=C(Nc1ncc([N+](=O)[O-])s1)C1COc2ccccc2O1` (stereo not drawn), the inhibition is 95.6% (active). With `C=CCSc1nnc(Cn2c(=O)sc3ccccc32)n1C` the figure was -1.6%. With `O=C(Nc1nnc(S(=O)(=O)N2CCCCCC2)s1)c1cccc(Br)c1` the figure was 71.5% (active); with `CCOC(=O)C1CCCCN1Cc1ccc(OC)c(OC)c1OC` (stereo not drawn), -0.162%. With `CCn1c(CC(=O)Nc2ccccc2)nnc1SCC(=O)N1CCOCC1` the figure was 3.84%; with `COc1ccccc1C(=O)Nc1ccc(NC(=O)c2ccco2)c(C)c1`, 42.6%. Consider `COc1ccccc1CNC(=O)[C@@H]1CCCN1C(=O)[C@@H]1Cc2ccccc2CN1C(=O)OC(C)(C)C`, for which the inhibition was -1.1%. Then `O=C(CSc1ncnc2c1nnn2Cc1ccc(F)cc1)NC1CCCC1`, with -8.4%.
